According to PubChem BioAssay:
Active and inactive are the calls of the source. Unless noted, how the calls were made is not given here.

Legend:
[1] = resazurin metabolic signal in HepG2 cells – cell-based, resazurin fluorescence, 24 h, PK04 Diversity Set, profiling panel (AID 1172); conditions: HepG2 viability, higher = more signal
[2] = budding yeast growth changes without added modifier – OD600, strain BY4716, 24 h, basal condition, primary screen (AID 1173); conditions: S. cerevisiae BY4716 growth, OD600, 24 h; higher = more signal, called active from +8 up or from −8 down
[3] = viability profiling in MM1S myeloma cells – cell-based, resazurin fluorescence, basal, 24 h, PK04 Diversity Set, profiling panel (AID 1174); conditions: higher = more signal, called active from +8 up or from −8 down;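 further: MM1S multiple myeloma cell line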
[4] = biological target: Dihydroorotate dehydrogenase (quinone), mitochondrial (Plasmodium falciparum (isolate 3D7)) (UniProt Q08210); assay: inhibition of P. falciparum DHODH – biochemical, C-terminal His tag, absorbance 600 nm, primary screen (AID 1175); conditions: PfDHODH enzyme, DCIP absorbance 600 nm; higher = more signal, called active from +8 up or from −8 down;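 further: recombinant parasite enzyme with a five histidine tag at its C terminus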
[5] = inhibition of PAO1 biofilm formation – strain PAO1, LB-PBS medium, absorbance 600 nm, primary screen (AID 1176); conditions: P. aeruginosa PAO1 growth/biofilm, A600, 12 h; higher = more signal
[6] = growth modulation of vineyard yeast isolate – strain RM11-1a, OD600, basal, 24 h, primary screen (AID 1177);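 further: cultures grown under basal conditions with no added stressor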; conditions: S. cerevisiae RM11-1a growth, OD600, 24 h; higher = more signal, called active from +8 up or from −8 down
[7] = growth of efflux-deficient E. coli DRC39 – strain DRC39, OD650, 24 h, E. coli filamentation inducers, primary screen (AID 1178);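 further: growth measured as culture turbidity by optical density at 650 nm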; conditions: E. coli DRC39 acrAB, higher = more signal, called active from +8 up or from −8 down
[8] = growth of efflux-deficient E. coli DRC39 – strain DRC39, OD650, 48 h, E. coli filamentation inducers, primary screen (AID 1179);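 further: screen aims at cell division blockers that make cells filament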; conditions: E. coli DRC39 delta-acrAB growth, higher = more signal, called active from +8 up or from −8 down
[9] = viability profiling in RPMI8226 myeloma cells – cell-based, resazurin fluorescence, basal, 24 h, PK04 Diversity Set, profiling panel (AID 1180); conditions: higher = more signal;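 further: RPMI8826 multiple myeloma cell line at 5000 cells per well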
[10] = biological target: E3 ubiquitin-protein ligase XIAP (Homo sapiens) (UniProt P98170); assay: small molecules binding XIAP protein – biophysical, small-molecule microarray, fluorescence 635 nm, primary screen (AID 1181); conditions: higher = more signal;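 further: score merges 667 nm emission and signal to noise over triplicate slides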
[11] = system: XIP peptide (Xip251-270) binding; assay: XIP fragment 251-270 binding compounds – biochemical, small-molecule microarray, fluorescence 635/667 nm, 0.1 µg/mL protein, primary screen (AID 1182); conditions: fluorescent protein binding, 635 nm, higher = more signal, called active from +8 up or from −8 down
[12] = system: XIP peptide (Xip251-270); assay: compounds binding XIP fragment 251-270 – biochemical, small-molecule microarray, fluorescence 635/667 nm, 0.5 µg/mL protein, primary screen (AID 1183); conditions: fluorescence 635 nm, higher = more signal
[13] = blood-stage malaria parasite viability loss – strain 3D7, DAPI fluorescence, 100 nL, primary screen (AID 1184);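 further: parasites grown inside human red blood cells in medium with human serum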; conditions: P. falciparum 3D7 growth, 3 d, higher = more signal
[14] = biological target: Homeobox protein Hox-A13 (Mus musculus) (UniProt Q62424); assay: disruptors of Hoxa13 oligonucleotide interaction – biochemical, fluorescence polarization, labeled oligonucleotide, primary screen (AID 1185); conditions: Hoxa13:DNA binding, 15 min, higher = more signal, called active from +8 up or from −8 down
[15] = blockers of DNA damage checkpoint Chk1 activation – imaging, HeLa, hydroxyurea, phospho-Chk1 antibody, percent positive cells, primary screen (AID 1186); conditions: hydroxyurea-induced phospho-Chk1 immunofluorescence imaging, higher = more signal
[16] = blockers of DNA damage checkpoint Chk1 activation – imaging, HeLa, hydroxyurea, phospho-Chk1 nuclear intensity, primary screen (AID 1187); conditions: hydroxyurea-induced phospho-Chk1 immunofluorescence imaging, higher = more signal

Homeobox protein Hox-A13 (Mus musculus), sequence (Q62424 whole entry, looked up): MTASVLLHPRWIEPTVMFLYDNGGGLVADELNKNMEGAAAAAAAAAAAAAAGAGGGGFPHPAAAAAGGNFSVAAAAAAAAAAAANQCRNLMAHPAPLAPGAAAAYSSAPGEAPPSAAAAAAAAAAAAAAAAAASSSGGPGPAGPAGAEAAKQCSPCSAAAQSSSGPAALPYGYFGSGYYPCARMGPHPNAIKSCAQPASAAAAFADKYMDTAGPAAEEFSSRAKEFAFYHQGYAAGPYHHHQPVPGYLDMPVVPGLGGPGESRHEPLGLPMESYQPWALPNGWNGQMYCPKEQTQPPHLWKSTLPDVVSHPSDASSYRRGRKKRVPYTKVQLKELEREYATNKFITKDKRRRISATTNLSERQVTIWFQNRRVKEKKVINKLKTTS
Dihydroorotate dehydrogenase (quinone), mitochondrial (Plasmodium falciparum (isolate 3D7)), sequence (Q08210 whole entry, looked up): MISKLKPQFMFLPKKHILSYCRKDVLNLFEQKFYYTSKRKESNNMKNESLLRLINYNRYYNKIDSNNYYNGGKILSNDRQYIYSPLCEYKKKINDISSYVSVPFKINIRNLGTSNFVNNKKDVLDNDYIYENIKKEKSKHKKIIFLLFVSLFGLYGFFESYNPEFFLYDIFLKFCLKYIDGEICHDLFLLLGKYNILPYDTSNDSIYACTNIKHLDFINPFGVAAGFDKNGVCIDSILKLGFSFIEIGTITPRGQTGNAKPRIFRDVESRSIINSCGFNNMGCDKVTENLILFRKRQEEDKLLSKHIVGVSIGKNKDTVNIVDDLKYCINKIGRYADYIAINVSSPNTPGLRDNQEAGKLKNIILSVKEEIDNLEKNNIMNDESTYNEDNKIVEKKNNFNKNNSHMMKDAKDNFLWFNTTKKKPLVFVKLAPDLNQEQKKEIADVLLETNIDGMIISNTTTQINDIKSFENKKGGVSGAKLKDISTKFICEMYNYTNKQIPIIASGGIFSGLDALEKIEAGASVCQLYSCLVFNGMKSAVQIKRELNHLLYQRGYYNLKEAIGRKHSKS
E3 ubiquitin-protein ligase XIAP (Homo sapiens), sequence (P98170 whole entry, looked up, the tested form may be a part): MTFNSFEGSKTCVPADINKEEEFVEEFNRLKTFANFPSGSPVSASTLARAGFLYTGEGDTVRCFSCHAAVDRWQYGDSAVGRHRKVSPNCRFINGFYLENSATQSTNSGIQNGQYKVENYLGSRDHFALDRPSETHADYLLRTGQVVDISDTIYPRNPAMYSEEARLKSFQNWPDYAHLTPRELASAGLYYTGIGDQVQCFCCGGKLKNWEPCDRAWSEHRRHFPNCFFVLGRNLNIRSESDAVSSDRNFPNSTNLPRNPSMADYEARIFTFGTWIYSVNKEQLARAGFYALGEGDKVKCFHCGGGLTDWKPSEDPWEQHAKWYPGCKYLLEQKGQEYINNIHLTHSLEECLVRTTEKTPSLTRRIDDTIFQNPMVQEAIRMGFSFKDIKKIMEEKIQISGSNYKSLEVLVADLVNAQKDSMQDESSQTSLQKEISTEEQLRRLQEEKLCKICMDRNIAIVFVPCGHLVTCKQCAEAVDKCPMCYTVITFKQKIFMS

Structure (SMILES) | z-score [1] | z-score [2] | z-score [3] | composite z-score [4] | z-score [5] | z-score [6] | z-score [7] | z-score [8] | z-score [9] | composite z-score [10] | composite z-score [11] | composite z-score [12] | z-score [13] | z-score [14] | z-score [15] | z-score [16]
O=C1O[C@H](c2ccccc2)[C@H](c2ccccc2)N2[C@H]1[C@@H](C(=O)N1CCN(c3ncccn3)CC1)[C@]1(C(=O)Nc3ccc(C#CCCO)cc31)[C@H]2c1ccccc1OCCO | -0.141 | 0.687 (inactive) | -0.31 (inactive) | -0.49 (inactive) | 1.34 (inactive) | 1.91 (inactive) | 0.156 (inactive) | 0.614 (inactive) | -1.36 | -0.16 | 0.439 (inactive) | 0.808 | -2.19 | -1.29 (inactive) | -0.329 (inactive) | -0.529 (inactive)
O=C(NCc1ccccc1)[C@]1(Cc2ccccc2)N=C(c2ccc(OCCCO)cc2)O[C@@H]1c1ccccc1 | 0.455 | 1.41 (inactive) | -1.91 (inactive) | 1.8 (inactive) | 1.19 (inactive) | 3.75 (inactive) | 0.653 (inactive) | -0.642 (inactive) | -1.79 | 0.0871 | 0.0268 (inactive) | 0.117 | -2.18 | -2.75 (inactive) | -0.875 (inactive) | -1.17 (inactive)
NC(=O)[C@H]1[C@@H]2C(=O)O[C@@H](c3ccccc3)[C@@H](c3ccccc3)N2[C@@H](c2ccc(O)cc2)[C@]12C(=O)Nc1ccc(C#CC3(O)CCCCCC3)cc12 | -0.518 | -0.475 (inactive) | 0.522 (inactive) | -0.885 (inactive) | 0.738 (inactive) | -0.323 (inactive) | 0.249 (inactive) | -0.815 (inactive) | 0.159 | -0.102 | 0.366 (inactive) | 0.836 | -1.85 | -1.28 (inactive) | 0.526 (inactive) | 0.301 (inactive)
CO[C@H]1O[C@H](CO)[C@@H](OC(=O)Nc2cccc(F)c2)[C@H](OC(=O)Nc2ccc3c(c2)OCO3)[C@H]1OC(=O)Nc1ccc2c(c1)OCO2 | -0.252 | 1.55 (inactive) | -1.53 (inactive) | -0.222 (inactive) | 1.38 (inactive) | 1.48 (inactive) | 1.49 (inactive) | 0.378 (inactive) | -1.89 | 0.652 | 1.87 (inactive) | 0.813 | -1.34 | -7.92 (inactive) | -0.178 (inactive) | 0.0427 (inactive)
COC(=O)[C@@]1(Cc2ccccc2)[C@H]2c3cc(C(=O)N(C)C)n(Cc4ccccn4)c3C[C@H]2CN1C(=O)c1ccccc1 | -0.802 | 1.6 (inactive) | -1.33 (inactive) | 0.611 (inactive) | 0.964 (inactive) | 0.781 (inactive) | -1.19 (inactive) | -0.507 (inactive) | -1.26 | 0.124 | 1.08 (inactive) | 0.595 | -0.847 | -4.92 (inactive) | 0.545 (inactive) | 0.295 (inactive)
CC1(C)[C@@H]2CC(C(O)C3C=CC4C(=O)N(c5ccccc5)C(=O)C4N3Nc3ccccc3F)=C[C@@H]1C2 (stereo partly drawn) | 1.48 | -0.393 (inactive) | 0.941 (inactive) | 1.09 (inactive) | 0.16 (inactive) | -0.393 (inactive) | 0.018 (inactive) | 0.985 (inactive) | -1.19 | 0.18 | 0.572 (inactive) | 0.458 | -0.59 | -2.4 (inactive) | 0.498 (inactive) | 0.749 (inactive)
COC(=O)C(CC#Cc1ccc2c(c1)[C@]1(C(=O)N2)[C@H](c2ccc(O)cc2)N2[C@H](c3ccccc3)[C@H](c3ccccc3)OC(=O)[C@H]2[C@@H]1C(=O)O)C(=O)OC | 0.464 | 0.338 (inactive) | -0.134 (inactive) | -1.59 (inactive) | 0.875 (inactive) | -0.316 (inactive) | -0.0388 (inactive) | -0.286 (inactive) | -0.0316 | -0.374 | -0.173 (inactive) | 0.665 | -0.102 | -6.45 (inactive) | 0.223 (inactive) | -0.31 (inactive)
O=C(O)[C@@]1(Cc2ccccc2)COC(c2ccc(OCCCO)cc2)=N1 | 0.0838 | 1.02 (inactive) | 0.296 (inactive) | 1.75 (inactive) | 0.274 (inactive) | 1.4 (inactive) | 1.58 (inactive) | 0.466 (inactive) | 0.318 | 0.33 | -0.781 (inactive) | -0.486 | -0.0272 | -1.29 (inactive) | -0.0393 (inactive) | 0.204 (inactive)
COCCCNC(=O)[C@@]1(Cc2ccccc2N=[N+]=[N-])N=C(c2ccc(OCCCO)cc2)O[C@H]1c1ccccc1CN=[N+]=[N-] | -0.859 | -0.255 (inactive) | -1.2 (inactive) | 0.283 (inactive) | 1.72 (inactive) | 0.154 (inactive) | 2.63 (inactive) | 0.575 (inactive) | -2.25 | -0.183 | 0.401 (inactive) | 0.763 | -2.23 | 0.427 (inactive) | -0.314 (inactive) | 0.446 (inactive)
CCOC(=O)C[C@H]1[C@H](OC(=O)Cc2ccc3c(c2)OCO3)[C@@H](NC(=O)c2ccccc2)c2cc(OCCCO)ccc2N1C(=O)c1ccccc1 | -0.688 | -0.271 (inactive) | 0.103 (inactive) | -1.11 (inactive) | 0.0885 (inactive) | 0.0859 (inactive) | 0.31 (inactive) | 0.676 (inactive) | -0.19 | -0.309 | -0.0294 (inactive) | 0.643 | -0.385 | -3.12 (inactive) | -0.454 (inactive) | -0.342 (inactive)
CN1C(=O)C2C=CC(C(O)COCc3ccccc3)N(Nc3ccccc3)C2C1=O (stereo not drawn) | 0.425 | -0.396 (inactive) | -0.825 (inactive) | -0.284 (inactive) | -0.0346 (inactive) | 0.328 (inactive) | -0.925 (inactive) | 0.0813 (inactive) | 0.182 | 0.267 | -0.184 (inactive) | 0.311 | 0.872 | -2.91 (inactive) | 0.466 (inactive) | 0.764 (inactive)
CC(C)(C)OC(=O)CC[C@]1(C(=O)N2CCCCC2)N=C(c2ccc(OCCCO)cc2)O[C@H]1c1ccccc1CN=[N+]=[N-] | -0.725 | -0.451 (inactive) | 0.0183 (inactive) | -0.625 (inactive) | 0.618 (inactive) | -0.391 (inactive) | 2.41 (inactive) | 2.39 (inactive) | -0.357 | 0.0346 | 1.25 (inactive) | 0.855 | -2.26 | -2.91 (inactive) | -0.692 (inactive) | -0.917 (inactive)
COC(=O)C(CC#Cc1ccc2c(c1)[C@]1(C(=O)N2)[C@H](c2ccc(O)cc2)N2[C@H](c3ccccc3)[C@H](c3ccccc3)OC(=O)[C@H]2[C@@H]1C(N)=O)C(=O)OC | 1.09 | -0.773 (inactive) | 0.455 (inactive) | 0.133 (inactive) | 1.28 (inactive) | -0.864 (inactive) | 1.68 (inactive) | 2.08 (inactive) | 1.1 | 0.153 | -0.609 (inactive) | -2.27 | 0.38 | 0.452 (inactive) | -0.174 (inactive) | -0.279 (inactive)
COC(=O)[C@@]1(Cc2ccc(F)cc2)[C@H]2c3cc(C(=O)N(C)C)n(Cc4ccc(C)c(F)c4F)c3C[C@H]2CN1C(=O)c1ccccc1 | 0.245 | 0.534 (inactive) | -0.231 (inactive) | 0.059 (inactive) | -0.0298 (inactive) | 0.671 (inactive) | 0.171 (inactive) | 0.265 (inactive) | -0.455 | -0.102 | 0.365 (inactive) | -0.0688 | -1.13 | -4.74 (inactive) | -0.014 (inactive) | -0.193 (inactive)
Cc1ccc(N2C(=O)c3ccccc3[C@](C)(C(=O)NC(C)C)[C@@H]2c2ccc(CO)cc2)nc1 | -0.591 | 0.201 (inactive) | 0.761 (inactive) | -3.7 (inactive) | 0.599 (inactive) | -0.243 (inactive) | 0.381 (inactive) | -0.111 (inactive) | 0.818 | -0.272 | -0.224 (inactive) | 0.677 | -0.736 | -0.858 (inactive) | 0.0932 (inactive) | 0.205 (inactive)
COCCCNC(=O)[C@@H]1c2ccccc2C(=O)N(Cc2cc(F)cc(C(F)(F)F)c2)[C@H]1c1ccc(CO)cc1 | -0.434 | -0.336 (inactive) | -0.522 (inactive) | -1.13 (inactive) | 0.36 (inactive) | -0.955 (inactive) | -0.109 (inactive) | -0.0475 (inactive) | -0.197 | -0.309 | -0.0408 (inactive) | -0.0784 | -0.288 | -2.79 (inactive) | 0.0176 (inactive) | -0.299 (inactive)
COCCCNC(=O)[C@]1(CCS(=O)(=O)c2ccccc2)N=C(c2ccc(OCCCO)cc2)O[C@@H]1c1ccccc1 | 0.484 | -0.324 (inactive) | 0.294 (inactive) | 0.888 (inactive) | -0.0304 (inactive) | -0.588 (inactive) | 0.604 (inactive) | 0.607 (inactive) | -0.0847 | 0.209 | 1.47 (inactive) | 0.919 | -2.13 | -4.72 (inactive) | -0.369 (inactive) | -0.42 (inactive)
C[N+](C)(C)CCCC[C@@H]1NC(=O)[C@@H]2C[C@H](C(=O)O)[C@H](c3cccc(OCCO)c3)N2C1=O | 0.72 | -0.219 (inactive) | 0.838 (inactive) | 0.284 (inactive) | -0.351 (inactive) | -0.126 (inactive) | 1.13 (inactive) | 1.36 (inactive) | 0.826 | -0.131 | 1.36 (inactive) | 0.246 | -0.0179 | -3.69 (inactive) | 0.153 (inactive) | 0.16 (inactive)
